# Measured values: PubChem BioAssay (Tox21)
# Inconclusive results are not listed. Entries that show only a call come without a potency. Unmarked numbers belong to inactive results. Calls of active or inactive are those of the source. Calls come from the whole dose curve; as a rule, active = well fitted cell-killing curve with a large enough effect in the repeat runs; inconclusive = weak or mixed curves, or effect the other way; inactive = flat fitted curve, though single readings scatter.
# Assay: Caspase-3/7 induction in HepG2 cells by small molecules, qHTS cell viability counter screen (AID 1346981); note: nearly all actives have a fitted effect of over 30% in size
# Conditions: CellTiter-Fluor fluorescence, 17 h; series mostly up to 92.4 µM
# Description: U.S. Tox21 Program National Center for Advancing Translational Sciences [NCATS] NIH Chemical Genomics Center [NCGC] U.S. Environmental Protection Agency [EPA] National Institutes of Environmental Health Sciences [NIEHS] National Toxicology Program [NTP] U.S. Food and Drug Administration [FDA] Tox21 Assay Overview: Apoptosis is a process of programmed cell death and plays a central role in the development of multicellular organisms. It is a highly regulated process and induces cell death by activating caspases, which are the members of cysteine aspartic acid-specific protease (caspase) family. Caspases involved in apoptosis are classified by their mechanism of action as initiator caspases (caspase-2, -8, -9 and -10) and executioner caspases (caspase-3, -6, and -7). Inhibition of apoptosis results in number of cancers, autoimmune diseases, inflammatory diseases and viral infection. To identify small molecule compounds that induce apoptosis, a homogeneous, luminescent Caspase-Glo 3/7 assay was used. Wild type HepG2 cells were used to screen Tox21 libraries for identifying caspase-3/7 activity inducers. Also cytotoxicity of the compounds was tested in parallel by measuring the cell viability using CellTiter-Fluor assay system in the same wells.
# Tox21 Assay Protocol Summary: HepG2 cells were dispensed at 2,000 per well in 5uL of culture medium into white solid bottom 1536-well plates (Corning Life Sciences, Corning, NY) using a Multidrop Combi (Thermo Scientific, Waltham, MA) dispenser. The assay plates were incubated at 37 C and 5% CO2 for 5hr, and then 23nL of compounds dissolved in DMSO and positive control were transferred using a Pintool station ([…], San Diego, CA). The assay plates were incubated at 37C and 5% CO2 for 17hr. For cytotoxicity read, after 16hr incubation at 37C, 1uL CellTiter-Fluor reagent (Promega Corporation, Madison, WI) was added to each well of the assay plates using Flying Reagent Dispenser (FRD, Aurora Discovery, San Diego, CA). After 1hr incubation at 37C and 5% CO2, the fluorescence signal was quantified using a ViewLux plate reader (PerkinElmer, Shelton, CT).
SMILES,Potency,"activity change, negative = cytotoxicity"
CC(CCl)OC(C)CCl (stereo not given),inactive,
CC1(C)CC(=O)CC(C)(C)N1,inactive,
CC(O)CN (stereo not given),inactive,
O=C(O)COCC(=O)O,inactive,
CCCCCCCCCCCCCCCCCCCl,,-0.332% [at 8.39 µM]
CCCN(C1CCN(C(=O)C2CCNCC2)CC1)[C@@H]1CCc2ccc(OC)cc2C1,inactive,
CC(C(=O)O)c1ccc(/C=C2\CCCCC2=O)cc1 (stereo not given),inactive,
CC(C)(C)N,inactive,
CC/C=C/CCO,inactive,
CCCCCCCCCCCCSC#N,inactive,
Cc1cc(C)c(C)c(O)c1,inactive,
O=[N+]([O-])c1ccccc1CCO,inactive,
CC(=O)OCC(=O)[C@@]1(O)CC[C@H]2[C@@H]3CCC4=CC(=O)C=C[C@]4(C)[C@@]3(F)[C@@H](O)C[C@@]21C,inactive,
Nc1ccc(C(=O)Oc2ccccc2)c(O)c1,inactive,
FC(F)(Cl)C(F)(Cl)Cl,inactive,
COc1cc(CNC(=O)CCCC/C=C/C(C)C)ccc1O,inactive,
Cc1nc2sccn2c(=O)c1CCN1CCC(=C(c2ccc(F)cc2)c2ccc(F)cc2)CC1,inactive,
CC(C(=O)O)c1ccc2c(c1)Cc1cccnc1O2 (stereo not given),inactive,
C/C(=C\C(C)CC(C)CC(C)C)C1CC(=O)OC1=O (stereo not given),inactive,
CCOC(=O)CC(O)(CC(=O)OCC)C(=O)OCC,inactive,

SMILES,Potency,"activity change, negative = cytotoxicity"
O=C(Cl)c1cc(Cl)cc(Cl)c1,inactive,
C=C(C)C(=O)OCCCCCCCCCCOC(=O)C(=C)C,inactive,
COC(=O)C(C)(C)C,inactive,
O=Cc1ccc(Cl)c([N+](=O)[O-])c1,inactive,
CC(C)(C)NCC(O)COc1ccc(NC(=O)NC2CCCCC2)cc1 (stereo not given),inactive,
SCCOCCOCCS,inactive,
CCCOC(C)=O,inactive,
CCCCCO,inactive,
FC1(F)C(F)(F)C(F)(F)C2(F)C(F)(C1(F)F)C(F)(F)C(F)(F)C1(F)C(F)(F)C(F)(F)C(F)(F)C(F)(F)C12F (stereo not given),inactive,
C=Cc1ccc(C=C)cc1,inactive,
COc1ccnc2c1CCCCC2S(=O)c1nc2ccccc2[nH]1 (stereo not given),inactive,
C/C=C1\[C@H]2C=C(C)C[C@]1(N)c1ccc(=O)[nH]c1C2,inactive,
S=c1[nH][nH]c(=S)s1,inactive,
OCCOc1cccc(OCCO)c1,inactive,
CCC(C(=O)O)c1ccc(N2Cc3ccccc3C2=O)cc1 (stereo not given),inactive,
O=C(O)c1cc(C(=O)O)cc([N+](=O)[O-])c1,inactive,
C/C(=C(\CCO)SS/C(CCO)=C(\C)N(C=O)Cc1cnc(C)nc1N)N(C=O)Cc1cnc(C)nc1N,inactive,
COc1ccc(/C=C/S(=O)(=O)NC(=O)c2ccc(C)cc2Cl)cc1,inactive,
O=C(O)CNc1ccccc1,inactive,
O=C(O)c1ccc2c(c1)nc(C(=O)NC1CCN(C3CC3)CC1)n2Cc1cc(-c2ccc(Cl)s2)on1,,3.23% [at 19 µM]
